About 2,000 (36%) of roughly 5,500 compounds were called active. Another 18% or so got no clear call; they are omitted. Rule as the data show it: active = normalized growth mostly below about 0.91 (no sharp cut-off); inconclusive = no clear call, values can overlap the other calls; inactive = mostly above about 0.92. The list shows a part of the results.
Test: chemical genetic growth profiling, strain panel (AID 1159580);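 also: tested at 20 µM; growth read once vehicle control cultures reached saturation at 30 °C; 1 = growth at the plate median or of vehicle wells; lower values mean less growth of the strain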
Settings: growth OD

Measured: normalized growth

C[C@]12C=CC(=O)C=C1CCC1C3C[C@@H](O)[C@](O)(C(=O)CO)[C@@]3(C)C[C@H](O)[C@@]12F (some centres undefined)
inactive: S. cerevisiae deletion strains, locus YJR066W, strain TOR1, stronger effect = lower value 0.952 | S. cerevisiae deletion strains, locus YJR075W, strain HOC1, stronger effect = lower value 1.01 | S. cerevisiae deletion strains, locus YKL009W, strain mrt4, stronger effect = lower value 0.983 | S. cerevisiae deletion strains, locus YKL068W, stronger effect = lower value 0.992 | S. cerevisiae deletion strains, locus YKL085W, strain MDH1 (second series), stronger effect = lower value 0.983 | S. cerevisiae deletion strains, locus YKL085W, strain MDH1, stronger effect = lower value 0.983 | S. cerevisiae deletion strains, locus YKL160W, strain elf1, stronger effect = lower value 0.957 | S. cerevisiae deletion strains, locus YKL190W, strain CNB1, stronger effect = lower value 1 | S. cerevisiae deletion strains, locus YKR001C, strain vps1, stronger effect = lower value 0.944 | S. cerevisiae deletion strains, locus YKR026C, strain gcn3, stronger effect = lower value 0.985 | S. cerevisiae deletion strains, locus YKR091W, strain srl3, stronger effect = lower value 0.985 | S. cerevisiae deletion strains, locus YLL001W, strain dnm1, stronger effect = lower value 1.01 | S. cerevisiae deletion strains, locus YLL026W, stronger effect = lower value 0.964 | S. cerevisiae deletion strains, locus YLL041C, strain sdh2, stronger effect = lower value 0.985 | S. cerevisiae deletion strains, locus YLR027C, strain aat2, stronger effect = lower value 0.998 | S. cerevisiae deletion strains, locus YLR039C, strain RIC1, stronger effect = lower value 1.01 | S. cerevisiae deletion strains, locus YLR058C, strain SHM2, stronger effect = lower value 1.01 | S. cerevisiae deletion strains, locus YLR102C, strain apc9, stronger effect = lower value 0.981 | S. cerevisiae deletion strains, locus YLR113W, strain HOG1, stronger effect = lower value 1.01 | S. cerevisiae deletion strains, locus YLR221C, strain rsa3, stronger effect = lower value 1.01 | S. cerevisiae deletion strains, locus YLR258W, strain gsy2, stronger effect = lower value 0.983 | S. cerevisiae deletion strains, locus YLR262C, strain YPT6 (second series), stronger effect = lower value 0.996 | S. cerevisiae deletion strains, locus YLR262C, strain YPT6, stronger effect = lower value 1.02 | S. cerevisiae deletion strains, locus YLR268W, strain sec22, stronger effect = lower value 0.953 | S. cerevisiae deletion strains, locus YLR320W, strain mms22, stronger effect = lower value 0.98 | S. cerevisiae deletion strains, locus YLR330W, strain CHS5, stronger effect = lower value 1.01 | S. cerevisiae deletion strains, locus YLR342W, strain FKS1 (second series), stronger effect = lower value 1 | S. cerevisiae deletion strains, locus YLR342W, strain FKS1, stronger effect = lower value 0.982 | S. cerevisiae deletion strains, locus YLR357W, strain rsc2, stronger effect = lower value 0.941 | S. cerevisiae deletion strains, locus YLR370C, strain arc18, stronger effect = lower value 0.991 | S. cerevisiae deletion strains, locus YLR371W, strain rom2, stronger effect = lower value 0.987 | S. cerevisiae deletion strains, locus YLR384C, strain iki3, stronger effect = lower value 0.993 | S. cerevisiae deletion strains, locus YLR418C, strain cdc73, stronger effect = lower value 0.968 | S. cerevisiae deletion strains, locus YML016C, strain PPZ1, stronger effect = lower value 1.01 | S. cerevisiae deletion strains, locus YML032C, strain rad52, stronger effect = lower value 0.974 | S. cerevisiae deletion strains, locus YML120C, strain ndi1, stronger effect = lower value 0.99 | S. cerevisiae deletion strains, locus YML124C, strain tub3, stronger effect = lower value 0.981 | S. cerevisiae deletion strains, locus YMR058W, strain fet3, stronger effect = lower value 1.04 | S. cerevisiae deletion strains, locus YMR078C, strain ctf18, stronger effect = lower value 0.989 | S. cerevisiae deletion strains, locus YMR125W, strain sto1, stronger effect = lower value 0.942 | S. cerevisiae deletion strains, locus YMR129W, stronger effect = lower value 0.988 | S. cerevisiae deletion strains, locus YMR205C, strain PFK2, stronger effect = lower value 0.958 | S. cerevisiae deletion strains, locus YMR223W, strain ubp8, stronger effect = lower value 0.991 | S. cerevisiae deletion strains, locus YMR231W, strain pep5, stronger effect = lower value 0.989 | S. cerevisiae deletion strains, locus YMR263W, strain SAP30, stronger effect = lower value 1.01 | S. cerevisiae deletion strains, locus YMR307W, strain GAS1, stronger effect = lower value 0.991 | S. cerevisiae deletion strains, locus YNL067W, strain RPL9B, stronger effect = lower value 1.01 | S. cerevisiae deletion strains, locus YNL071W, strain lat1, stronger effect = lower value 0.983 | S. cerevisiae deletion strains, locus YNL183C, strain NPR1, stronger effect = lower value 0.961 | S. cerevisiae deletion strains, locus YNL209W, strain ssb2, stronger effect = lower value 0.978 | S. cerevisiae deletion strains, locus YNL233W, strain BNI4, stronger effect = lower value 1.01 | S. cerevisiae deletion strains, locus YNL248C, strain rpa49, stronger effect = lower value 0.925 | S. cerevisiae deletion strains, locus YNL250W, strain rad50, stronger effect = lower value 0.985 | S. cerevisiae deletion strains, locus YNL271C, strain bni1, stronger effect = lower value 0.971 | S. cerevisiae deletion strains, locus YNL298W, strain CLA4, stronger effect = lower value 0.98 | S. cerevisiae deletion strains, locus YNL307C, strain MCK1, stronger effect = lower value 0.975 | S. cerevisiae deletion strains, locus YNL322C, strain KRE1 (second series), stronger effect = lower value 0.944 | S. cerevisiae deletion strains, locus YNR049C, strain mso1, stronger effect = lower value 0.985 | S. cerevisiae deletion strains, locus YNR052C, strain pop2, stronger effect = lower value 0.988 | S. cerevisiae deletion strains, locus YOL006C, strain TOP1, stronger effect = lower value 1.06 | S. cerevisiae deletion strains, locus YOL012C, strain htz1 1.1 | S. cerevisiae deletion strains, locus YOL147C, strain pex11, stronger effect = lower value 0.975 | S. cerevisiae deletion strains, locus YOR001W, strain rrp6, stronger effect = lower value 1.02 | S. cerevisiae deletion strains, locus YOR061W, strain CKA2, stronger effect = lower value 1.01 | S. cerevisiae deletion strains, locus YOR069W, strain VPS5, stronger effect = lower value 1.01 | S. cerevisiae deletion strains, locus YOR070C, strain gyp1, stronger effect = lower value 0.979 | S. cerevisiae deletion strains, locus YOR080W, strain dia2, stronger effect = lower value 0.987 | S. cerevisiae deletion strains, locus YOR083W, strain WHI5, stronger effect = lower value 0.901 | S. cerevisiae deletion strains, locus YOR106W, strain vam3, stronger effect = lower value 0.924 | S. cerevisiae deletion strains, locus YOR136W, strain idh2, stronger effect = lower value 0.986 | S. cerevisiae deletion strains, locus YOR144C, strain elg1, stronger effect = lower value 0.985 | S. cerevisiae deletion strains, locus YOR184W, strain ser1, stronger effect = lower value 0.974 | S. cerevisiae deletion strains, locus YOR231W, strain MKK1, stronger effect = lower value 0.983 | S. cerevisiae deletion strains, locus YOR265W, strain rbl2, stronger effect = lower value 0.969 | S. cerevisiae deletion strains, locus YOR270C, strain vph1, stronger effect = lower value 0.988 | S. cerevisiae deletion strains, locus YOR290C, strain snf2, stronger effect = lower value 0.962 | S. cerevisiae deletion strains, locus YOR316C, strain cot1, stronger effect = lower value 0.991 | S. cerevisiae deletion strains, locus YPL051W, strain arl3, stronger effect = lower value 0.967 | S. cerevisiae deletion strains, locus YPL078C, strain atp4, stronger effect = lower value 0.961 | S. cerevisiae deletion strains, locus YPL106C, strain sse1, stronger effect = lower value 0.976 | S. cerevisiae deletion strains, locus YPL240C, strain hsp82, stronger effect = lower value 0.986 | S. cerevisiae deletion strains, locus YPL241C, strain CIN2, stronger effect = lower value 1.01 | S. cerevisiae deletion strains, locus YPL256C, strain CLN2, stronger effect = lower value 0.973 | S. cerevisiae deletion strains, locus YPR119W, strain clb2, stronger effect = lower value 0.99 | S. cerevisiae deletion strains, locus YPR141C, strain kar3, stronger effect = lower value 0.993 | S. cerevisiae deletion strains, locus YPR163C, strain tif3, stronger effect = lower value 0.973 | S. cerevisiae deletion strains, locus YPR167C, strain met16, stronger effect = lower value 0.979 | S. cerevisiae deletion strains, strain wtn01, stronger effect = lower value 0.969 | S. cerevisiae strains, strain wild type, stronger effect = lower value 1.01
